Records with an inconclusive call do not appear. The source made the active and inactive calls. The call rests on the fitted dose curve; in most records, active means well fitted curve in either direction with a large enough effect (not every such curve was filed as active); inconclusive means small, poorly fitted or top-dose-only effect, or another doubt; inactive means flat fitted curve, though single readings scatter.
assay: AP1 Signaling Pathway (AID 357); details: ME-180 (cervical carcinoma) AP-1-bla reporter, EGF-induced, beta-lactamase ratio, 5 h; at 7.69 µM (top of the series) unless noted;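 further: ME-180 reporter cells stimulated with EGF at its EC50 level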
In short: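 Read-out was the 460nm/530nm emission ratio (excitation 405nm) after CCF4 loading for 2.5 hours at room temperature. Cells carried an AP-1-driven beta-lactamase reporter, were stimulated with EC50 EGF plus compound for 5 hours, and AC50 values came from titrations.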
On the % scale 0 is the no-effect control and ±100 the full control effect.

Activity change, negative = inhibition, inactive:
O=C(c1ccncc1)N1CCC2(CCCN(c3ncccn3)C2)CC1 -5.83%, Cn1c(=O)c(-c2cc(F)cc(F)c2)nc2cnc(Oc3cccc(Cl)c3)nc21 -16%, O=C(c1cnccn1)N1CCC2(CCCN(c3ccncc3)C2)CC1 -3.01%, COc1ccc(Oc2ncc3ncc(=O)n(Cc4cccc(OC)c4)c3n2)cc1 -25.4%, O=C(Oc1ccccc1)N1CCC[C@@]2(CCN(c3ccccc3)C2)C1 -15.6%, O=C(c1csnn1)N1CCC[C@@]2(CCN(c3ccccc3)C2)C1 -5.43%, N#CCCn1c(=O)cnc2cnc(Nc3ccccc3)nc21 -26.6%, O=C(c1ccco1)N1CCC2(CC1)CCN(c1ccccn1)CC2 -7.81%, O=C(c1cccc(F)c1)N1CCC2(CC1)CCN(c1ccccn1)CC2 -6.05%, O=c1c(CCc2ccccc2)nc2cnc(Nc3ccccc3)nc2n1Cc1cccs1 -26.7%, O=C(c1cnccn1)N1CCC2(CC1)CCN(c1cccc(-c3ccccc3)c1)CC2 -9.46%, CCNc1ncc2nc(-c3cccs3)c(=O)n(-c3ccc(OC)cc3)c2n1 -0.164%, CC(=O)N1CCC2(CCN(Cc3ccc(C#N)cc3)CC2)CC1 -3.09%, COc1ccc(C(=O)N2CCC3(CCCN(Cc4nccs4)C3)CC2)cc1 -4.03%, Cc1cccc(CNc2cc(-c3ccccc3C)ncn2)c1 13.4%, N#Cc1ccc(CN2CCC3(CC2)CCN(C(=O)c2cnccn2)CC3)cc1 4.06%, O=C(Nc1ccccc1)N1CCCC2(CCN(C(=O)c3cccc(F)c3)CC2)C1 -6.89%, O=c1c(-c2ccc(F)c(F)c2)nc2cncnc2n1Cc1ccccc1 -0.964%, COc1ccc(C(=O)N2CCC3(CCCN(c4ccccc4)C3)CC2)cc1 -1.35%, Cn1cccc1C(=O)N1CCC2(CCCN(Cc3nccs3)C2)CC1 -3.56%, O=C(c1ccncc1)N1CCC2(CCN(Cc3cc(C(F)(F)F)cc(C(F)(F)F)c3)CC2)CC1 2.71%, N#CCCn1c(=O)c(-c2cccs2)nc2cnc(Oc3ccccc3)nc21 9.42%, O=C(c1cnccn1)N1CCC2(CC1)CN(Cc1ccccc1)C2 -15.8%, O=C(c1csnn1)N1CCC2(CCCN(c3ccccn3)C2)CC1 -4.82%, CN(C)Cc1ccccc1-c1cncnc1Nc1ccc(F)cc1 18.9%, N#Cc1cccc(NC(=O)N2CC3(CCN(C(=O)c4cnccn4)CC3)C2)c1 -10.3%, O=C(Oc1ccccc1)N1CCC2(CC1)CCN(c1ccccn1)CC2 -11.8%, COCCn1c(=O)c(-c2ccc(OC)cc2)nc2cnc(Nc3ccccc3)nc21 6.46%, COc1cccc(Cn2c(=O)c(-c3cccc(F)c3)nc3cncnc32)c1 -9.03%, c1cncc(-c2nc(NCCN3CCOCC3)c3ccccc3n2)c1 -8.53%, O=S(=O)(c1ccccc1)N1CCC2(CCCN(Cc3ccccc3)C2)CC1 10.9%, Cn1cccc1C(=O)N1CCC[C@@]2(CCN(c3cccc(-c4ccccc4)c3)C2)C1 -10.7%, COCCn1c(=O)c(-c2cccs2)nc2cnc(OCc3ccccc3)nc21 2.42%, O=C(c1ccco1)N1CCC2(CCCN(c3cccc(-c4ccccc4)c3)C2)CC1 12.9%, N#Cc1ccc(CN2CCCC3(CCN(C(=O)c4cnccn4)CC3)C2)cc1 -6.06%, N#Cc1cccc(NC(=O)N2CCCC3(CCN(C(=O)c4ccncc4)CC3)C2)c1 -9.49%, O=C(c1ccncc1)N1CCC[C@@]2(CCN(Cc3cc(C(F)(F)F)cc(C(F)(F)F)c3)C2)C1 8.67%, Cc1noc(C)c1C(=O)N1CCC2(CC1)CCN(C(c1ccccc1)c1ccccc1)CC2 -6.81%, COc1ccc(C(=O)N2CCC3(CCCN(c4ccc(-c5ccccc5)cc4)C3)CC2)cc1 -8.58%

assay: NFAT Signaling Pathway (AID 444); details: Jurkat NFAT-bla M1, carbachol, beta-lactamase ratio, 5 h; at 7.69 µM (top of the series) unless noted;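 further: carbachol stimulus at about its EC50 of 1 µM final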
In short: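 Read-out: CCF4 FRET ratio (460 nm/530 nm) after 1 h RT dye loading, used for %activity and AC50 from titration series. Cells: Jurkat NFAT-β-lactamase/M1 line, treated with compound plus 1 uM carbachol for 5 h, 37 °C.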

Activity change, negative = inhibition, inactive:
COc1ccc(Oc2ncc3ncc(=O)n(Cc4cccc(OC)c4)c3n2)cc1 -6.25%, N#CCCn1c(=O)cnc2cnc(Nc3ccccc3)nc21 -3.19%, CCNc1ncc2nc(-c3cccs3)c(=O)n(-c3ccc(OC)cc3)c2n1 -15.9%, O=c1c(-c2ccc(F)c(F)c2)nc2cncnc2n1Cc1ccccc1 -10.8%, N#CCCn1c(=O)c(-c2cccs2)nc2cnc(Oc3ccccc3)nc21 15.6%, N#Cc1cccc(NC(=O)N2CC3(CCN(C(=O)c4cnccn4)CC3)C2)c1 14.6%, COCCn1c(=O)c(-c2ccc(OC)cc2)nc2cnc(Nc3ccccc3)nc21 -9.78%, COc1cccc(Cn2c(=O)c(-c3cccc(F)c3)nc3cncnc32)c1 -6.22%, c1cncc(-c2nc(NCCN3CCOCC3)c3ccccc3n2)c1 7.81%, Cn1cccc1C(=O)N1CCC[C@@]2(CCN(c3cccc(-c4ccccc4)c3)C2)C1 -10.5%, COCCn1c(=O)c(-c2cccs2)nc2cnc(OCc3ccccc3)nc21 4.34%
